Inconclusive results are not listed. Active and inactive are the calls of the source. Unless noted, calls come from the whole dose curve; as a rule, active = well fitted curve in the direction sought with a large enough effect; inconclusive = small, poorly fitted or top-dose-only effect, or another doubt; inactive = no such curve, though single readings can be large; an effect the other way counts as inactive or inconclusive.
Key:
[1] = qHTS profiling of the MIPE4 collection as inhibitors of Plasmodium falciparum (3D7) proliferation (AID 743344; call rule not given here;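 note: scaled between DMSO vehicle wells and 0.29 µM artemisinin as full inhibition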); settings: P. falciparum 3D7 in erythrocytes, SYBR Green DNA fluorescence, 72 h; at 28.5 µM unless noted
Outline: (§1)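 Erythrocytes infected with P. falciparum (0.3% parasitemia, 2.5% hematocrit) incubated with compounds 72 h at 37 C, 5% CO2. Lysis with saponin/Triton buffer containing SYBR Green I, overnight at room temperature in the dark; DNA fluorescence (485/535 nm) normalised to 0.29 uM artemisinin and DMSO.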

[2] = qHTS profiling of the MIPE4 collection as inhibitors of Plasmodium falciparum (DD2) proliferation (AID 743345; call rule not given here); settings: P. falciparum Dd2 in erythrocytes, SYBR Green DNA, 72 h; at 28.5 µM unless noted
Outline: as §1

[3] = qHTS profiling of the MIPE4 collection as inhibitors of Plasmodium falciparum (DD2) proliferation (Rep 2) (AID 743346; call rule not given here); settings: P. falciparum Dd2 in erythrocytes, SYBR Green DNA, 72 h; at 28.5 µM unless noted
Outline: as §1

[4] = qHTS profiling of the MIPE4 collection as inhibitors of Plasmodium falciparum (HB3) proliferation (AID 743347; call rule not given here;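 note: plate controls were DMSO vehicle wells for no effect and artemisinin wells for full effect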); settings: P. falciparum HB3 in erythrocytes, SYBR Green DNA, 72 h; at 28.5 µM unless noted
Outline: as §1

[5] = High-throughput drug toxicity screening in the BPDCN cell line Gen2.2 (AID 1224824; call rule not given here;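 note: cells exposed to compounds for 48 h before reading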); settings: Gen2.2 BPDCN cells; at 45.8 µM (top of the series) unless noted
Outline: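 CellTiter-Glo luminescence after 48 h compound exposure of Gen2.2 cells; percent activity set with DMSO as 100% and bortezomib (9.2 uM final) as 0%. Cells seeded at 500 per well, RPMI + 10% FBS, 37 °C.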

[6] = High-throughput drug toxicity screening in the BPDCN cell line Cal-1 (AID 1224825; call rule not given here); settings: Cal-1 BPDCN cell viability, qHTS; at 45.8 µM (top of the series) unless noted
Outline: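 500 Cal-1 cells/well, RPMI + glutamine + 10% FBS (phenol red-free); cpd added by pin tool; 48 h, 37C, 5% CO2; CTG 15 min RT, lumi read. Normalised: DMSO 100%, bortezomib 9.2 uM 0%.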

[7] = qHTS assay for measurement of the activity of small molecule inhibitors on Zika virus induced Caspase-3 activity in human iPSC derived neural progenitor cells (hNPCs) (AID 1224857); note: % of control where 0% means no effect; nearly all actives have a fitted effect of over 65% in size
Outline: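 hNPCs seeded 350 cells/well, cultured 16–20 h; compounds added 1 h before ZIKV (2 FFU/cell), 37 C 6 h. Caspase-Glo 3/7 luminescence after 30 min RT; % inhibition from induction scaled to uninfected (0%) and infected (100%) wells.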

[8] = qHTS assay for measurement of the activity of small molecule inhibitors on Zika virus induced Caspase-3 activity in human astrocytoma cells (AID 1224859);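 note: plate controls were ZIKV-infected untreated cells for no effect and uninfected cells for full effect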
Outline: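 Luminescence read-out (Caspase-Glo 3/7, 30 min RT) of caspase activity in SNB-19 cells infected 6 h with ZIKV, 2 FFU/cell, after 1 h compound pretreatment; % inhibition from induction normalised to uninfected (0%) and infected (100%) wells.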

[9] = qHTS Screen of the MIPE 4.0 Collection Against Ewings Sarcoma (RDES) (AID 1259252); note: nearly all actives have a fitted effect of over 35% in size; note: potency is the fitted concentration of half-maximal effect
Outline: (§2)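 Cells plated in serum-containing RPMI (5% FBS) and treated with compound dilutions for 48 h. Readout luminescent viability; normalization relied on vehicle (no inhibition) and media-only columns (full inhibition).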

[10] = qHTS Screen of the MIPE 4.0 Collection Against Ewings Sarcoma (TC71) (AID 1259253); note: nearly all actives have a fitted effect of over 40% in size; note: potency is the fitted concentration of half-maximal effect
Outline: as §2

[11] = qHTS Screen of the MIPE 4.0 Collection Against Ewings Sarcoma (TC32) (AID 1259256); note: nearly all actives have a fitted effect of over 45% in size; note: potency is the fitted concentration of half-maximal effect
Outline: as §2

[12] = qHTS Screen of the MIPE 4.0 Collection Against Ewings Sarcoma (EW8) (AID 1259255); note: nearly all actives have a fitted effect of over 35% in size; note: potency is the fitted concentration of half-maximal effect;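 for viability: 100% = DMSO-treated cells and 0% = medium-only wells without cells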
Outline: as §2

[13] = qHTS profiling for inhibitors of Plasmodium falciparum (HB3) proliferation (AID 743324); settings: Plasmodium falciparum HB3 blood-stage proliferation; at 28.7 µM (top of the series) unless noted;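 note: 100% = DMSO vehicle wells and 0% = artemisinin-treated control wells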
Outline: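 P. falciparum HB3 grown in erythrocytes (0.3% parasitemia, 2.5% hematocrit final) with compound for 72 h at 37 C, 5% CO2. Parasite DNA detected by SYBR Green after saponin/triton lysis overnight; normalized to 0.29 uM artemisinin and DMSO.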

[14] = Identifying Small Molecule Inhibitors of Pancreatic Cancer Stem Cells (A278, Adherent) (AID 1259361);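 note: viability read after 48 h compound exposure; nearly all actives have a fitted effect of over 35% in size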
Outline: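 Pre-formed 14-day tumor spheroids or adherent cells dosed and incubated 48 h, 37C, 5% CO2. Viability assessed by CellTiter-Glo.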

[15] = Identifying Small Molecule Inhibitors of Pancreatic Cancer Stem Cells (Panc1, Spheroid) (AID 1259359);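 note: compound exposure lasted 48 h before reading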
Outline: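 Endpoint: ATP-based luminescence, 48 h drug exposure. Bortezomib at 9.2 uM final as full-kill control; DMSO vehicle as negative control; activity normalized between vehicle and cell-free wells.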

[16] = Identifying Small Molecule Inhibitors of Pancreatic Cancer Stem Cells (SN12C, Spheroid) (AID 1259360); settings: Potency: SN12C spheroid viability; note: potency is the fitted concentration of half-maximal effect
Outline: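 Spheroids grown 14 days in stem cell media on nonadherent hydrogel before screening; cells attached 4 h, then compound exposure 48 h at 37C, 5% CO2. CellTiter-Glo luminescence normalized to DMSO (no inhibition) and no-cell wells (full inhibition).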

SMILES	parasite growth, % of DMSO control [1]	parasite growth remaining, % of DMSO control (lower = more inhibition) [2]	parasite growth, % of control (lower = inhibition) [3] [%]	growth, % of control [4]	cell viability, % of control (lower = more cytotoxic) [5]	viability (% of control) [6]	Potency [7]	Potency [8]	Potency [9]	Potency [10]	Potency [11]	Potency [12]	remaining proliferation (% of control), lower = more inhibition [13] [%]	IC50 (viability decrease) [14]	Potency [15]	Potency [16]
CC[C@H](C)n1cc(C)c2c(C(=O)NCc3c(C)cc(C)[nH]c3=O)cc(-c3ccc(N4CCNCC4)nc3)cc21	4.84%	8.83%	8.77	6.2%	133%	39.5%	inactive	inactive	23.5 µM (active)	11.8 µM (active)	18.7 µM (active)	–	–	–	–	–
CN[C@@H](C)[C@H]1[C@H](O)C[C@@]2(C)[C@@H]3CC[C@H]4C(C)(C)[C@@H](NC)CC[C@@]45C[C@@]35CC[C@]12C	–	50.3%	12.6	–	71.1%	89.5%	inactive	inactive	inactive	inactive	–	inactive	–	–	–	–
CC[C@]1(O)C[C@H]2CN(CCC3=c4ccccc4=N[C]3[C@@](C(=O)OC)(c3cc4c(cc3OC)N(C)[C@H]3[C@@](O)(C(N)=O)[C@H](O)[C@]5(CC)C=CCN6CC[C@]43[C@@H]65)C2)C1	18.7%	14.1%	35	17.4%	14.7%	14.9%	inactive	inactive	0.0033 µM (active)	0.0264 µM (active)	inactive	–	–	–	–	–
CCCCC(F)(F)[C@@]1(O)CC[C@H]2[C@H](CC(=O)[C@@H]2CCCCCCC(=O)O)O1	77.3%	99.5%	70.3	83%	92.5%	106%	inactive	inactive	2.64 µM (active)	2.96 µM (active)	2.96 µM (active)	–	–	–	–	–
CCCCn1c(=O)n(Cc2ccccc2F)c(=O)c2[nH]c(Cc3ccc(NC(C)=O)cc3)nc21	115%	85.9%	–	–	50.4%	86%	inactive	inactive	inactive	20.9 µM (active)	inactive	–	30.8	13.2 µM (active)	–	–
O=C(Nc1cccc(C(F)(F)F)c1)Nc1cc(S(=O)(=O)NC2CC2)ccc1-c1ccsc1	–	82.2%	51.8	78.9%	316%	68.8%	inactive	inactive	20.9 µM (active)	20.9 µM (active)	18.7 µM (active)	–	–	–	–	–
Cc1[nH]c(C=C2C(=O)Nc3ccc(S(=O)(=O)N(C)c4cccc(Cl)c4)cc32)c(C)c1C(=O)N1CCN(C)CC1	–	9.96%	14.4	4.63%	2.96%	0.852%	inactive	inactive	26.4 µM (active)	26.4 µM (active)	–	26.4 µM (active)	–	–	–	–
CCc1cccc(CC)c1NC(=O)N1Cc2[nH]nc(NC(=O)c3ccc(N4CCN(C)CC4)cc3)c2C1	19%	82.8%	21.6	6.85%	146%	12.8%	inactive	inactive	5.9 µM (active)	4.18 µM (active)	0.526 µM (active)	–	–	–	–	–
CN(C)CCOc1ccc(C(=C(CCCl)c2ccccc2)c2ccccc2)cc1	–	–	19.5	27%	103%	111%	inactive	inactive	1.66 µM (active)	3.72 µM (active)	–	inactive	–	–	–	–
O=C1Nc2ccc(I)cc2C1=Cc1cc(Br)c(O)c(Br)c1	20.7%	30.6%	32.9	17.7%	562%	106%	inactive	inactive	18.7 µM (active)	18.7 µM (active)	20.9 µM (active)	–	–	–	–	–
Cc1cnc(CNC(=O)c2c(=O)c3ccc(N4CCCN(C)CC4)nc3n3c2sc2ccccc23)cn1	6.1% [at 9.64 µM]	8.18% [at 9.64 µM]	–	3.84% [at 9.64 µM]	230% [at 23.2 µM]	1.44% [at 23.2 µM]	inactive	inactive	7.24 µM (active)	7.24 µM (active)	inactive	–	–	–	–	–
O=C(CC12CC3CC(CC(C3)C1)C2)Nc1cccc2nc(NCCNCCO)ccc12	4.99%	13.2%	15.5	4.24%	5.97%	5.92%	inactive	inactive	14.8 µM (active)	7.43 µM (active)	13.2 µM (active)	–	–	–	–	–
O=S(=O)(O)c1ccc2cc(N=Nc3cc(S(=O)(=O)O)c4cccnc4c3O)ccc2c1	84.5%	87.9%	–	–	63.9%	89.1%	inactive	inactive	18.7 µM (active)	14.8 µM (active)	16.6 µM (active)	–	–	–	–	–
CCNC(=O)c1noc(-c2cc(C(C)C)c(O)cc2O)c1-c1ccc(CN2CCOCC2)cc1	5.56%	7.71%	9.57	4.24%	14.2%	7.68%	inactive	inactive	0.105 µM (active)	0.118 µM (active)	0.059 µM (active)	–	–	0.0037 µM (active)	inactive	0.0074 µM (active)
NC1(C(=O)N[C@@H](CCO)c2ccc(Cl)cc2)CCN(c2ncnc3[nH]ccc23)CC1	32.2%	85.9%	–	97.9%	6.91%	27.4%	inactive	inactive	3.72 µM (active)	16.6 µM (active)	16.6 µM (active)	–	–	–	–	–
CCC[C@H](Nc1nc(-c2ccc(NC(=O)NCC)c(OC)c2)ncc1C)c1cccnc1	4.72%	7.78%	–	–	9.57%	4.63%	inactive	inactive	0.0093 µM (active)	0.0093 µM (active)	inactive	–	–	–	–	–
